Rows were chosen to be rich in hits. Some 2.4% of all compounds tested hit in one or more screens of this group.
APOBEC3A inh: APOBEC3A ssDNA deaminase inhibitors, primary screen, selectivity assay for APOBEC3G inhibitor project, biochemical, FAM/TAMRA oligo cleavage fluorescence. recombinant A3A, FAM/TAMRA ssDNA deamination fluorescence. inhibition, % at 20 µM. hit rate 0.41% among 330,000;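 active means at least 40% inhibition at 20 µM here, with at most 30% in a related deaminase screen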;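 further: plate controls were A3A with DMSO for no effect and wells lacking A3A enzyme for full effect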
ADAM17 inh: ADAM17 inhibitors, primary screen, biochemical, QFRET; Disintegrin and metalloproteinase domain-containing protein 17 (Homo sapiens), P78536; recombinant ADAM17, EDANS/DABCYL FRET peptide cleavage; inhibition, % at 6.95 µM; hit rate 0.83% among 370,000; AID 720648, 2013;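 active means inhibition above the mean of compounds lying between control limits plus 3 SD, set per campaign, cut at about 8.5% in these data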;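 further: 0% = DMSO-only wells as the low control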
NRP1-CendR mod: modulators of CendR peptide binding to NRP-1, primary screen, biochemical, fluorescence polarization, uHTS. FAM-RPARPAR peptide binding to NRP-1. inhibition, % at 25 µM. hit rate 0.85% among 360,000. Neuropilin-1 (Homo sapiens), O14786. AID 602438, 2012;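 active means inhibition or corrected inhibition above about 18%, plus a signal ratio from 0.5 to 1.5, limit read from the data, passing the limit was not always enough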
A3G deaminase: APOBEC3G DNA deaminase inhibitors, primary screen, biochemical, fluorescence, single-stranded DNA substrate, uHTS. recombinant A3G, ssDNA deamination FAM/TAMRA fluorescence. hit rate 0.28% among 330,000. DNA dC->dU-editing enzyme APOBEC-3G (Homo sapiens), Q9HC16. inhibition, % at 20 µM;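 active means inhibition of at least 40% at 20 µM, with no more than 30% in the related APOBEC3A deaminase screen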;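 further: plate controls were DMSO wells with A3G for no effect and wells lacking A3G enzyme for full effect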
ADAM10 inh: human ADAM10 inhibitors, primary screen, biochemical, QFRET, HTS; Disintegrin and metalloproteinase domain-containing protein 10 (Homo sapiens), O14672; recombinant ADAM10, EDANS/DABCYL FRET peptide cleavage, 3 h; inhibition, % at 7 µM; hit rate 0.62% among 370,000; AID 720582, 2013;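 active means inhibition above a per-campaign cutoff equal to the mean of compounds falling between control-based bounds plus 3 SD, cut at about 20% in these data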;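 further: 0% = DMSO wells while the 100% control is not disclosed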
* = called active by the depositor; nt = not tested or not shown.

SMILES	APOBEC3A inh	ADAM17 inh	NRP1-CendR mod	A3G deaminase	ADAM10 inh
CN(C)c1ccc(-c2nn3c(-c4ccco4)nnc3s2)cc1	nt	-15	nt	nt	-52
CCOc1cc(-c2ccc(N)c(OCC)c2)ccc1N	-1	-4	43*	-6	-6
CN(C)/C=C/c1c([N+](=O)[O-])c2ccc(O)cc2n1-c1ccccc1	-5	-6	33*	2	-17
COc1ccc(C2=CC(=O)CCC2)cc1	-3	-7	40*	-2	-3
O=C(NC1CCCCN(Cc2cccc(Cl)c2)C1=O)c1ccccc1 (stereo not given)	nt	1	nt	nt	8
Cn1cc(/C=C/c2cc[n+](C)cc2)c2cc(F)ccc21	nt	nt	143	nt	nt
CCc1ccc(CNC(=O)C2CCCN(S(=O)(=O)N3CC(C)CC(C)C3)C2)cc1 (stereo not given)	4	-1	22*	11	-5
CCOC(=O)N(C)C[C@H]1OCc2cnnn2CCCC(=O)N([C@H](C)CO)C[C@@H]1C	nt	-1	nt	nt	-7
CC(C)(C)OC(=O)N1O[C@H]2CC1[C@@H]1[C@@H]2N=NN1CCc1ccncc1	9	-3	23*	1	-2
CC(C)Oc1ccc(F)cc1-c1cc(C(=O)NCc2ccc(F)cc2)[nH]n1	nt	4	27*	nt	6
O=c1cc(CSc2ccc(Cl)cc2)[nH]c2[nH]n(-c3ccccc3)c(=O)c12	10	2	-16	2	9
COC(=O)c1ccc(Oc2ccc(S(=O)(=O)N3CCCCC3)cc2N)cc1	-1	0	5	-5	10
CCOC(=O)C1=CCC(c2ccccc2)N(S(C)(=O)=O)C1 (stereo not given)	nt	-9	nt	nt	3
C=CCn1c(SCC(=O)O)nnc1-c1ccco1	nt	-2	nt	nt	-1
Cc1ccc(/C=C(\NC(=O)c2ccc(C)cc2)C(=O)NCCCn2ccnc2)cc1	0	2	-9	1	-1
Cc1cc(C(=O)NC(C)C2CCCO2)cs1 (stereo not given)	-1	nt	44*	-3	nt
Cc1ccc(NC(NC(=O)OCCn2c([N+](=O)[O-])cnc2C)C(Cl)(Cl)Cl)cc1 (stereo not given)	1	nt	nt	-1	nt
O=C(NNC(=O)c1ccccc1Br)c1cccs1	2	-4	25*	-6	11
CC(=NNc1cc(C)c2cc(C)ccc2n1)c1ccccn1	nt	-6	nt	nt	-20
CCCC(=O)c1c[nH]c(C(=O)NCc2cccnc2)c1	0	-2	3	-6	-2
Cc1ccc(NC(=O)[C@@H]2CC(=O)O[C@@H]2c2ccccc2)c(C)c1	nt	-3	nt	nt	-3
Cc1c(C(=O)N2CCOCC2)oc2ccc(Br)cc12	0	2	12	-5	-6
COC(=O)c1cccc(NC(=S)NCCC2=CCCCC2)c1	-3	2	36*	-4	8
CCn1c(=O)n(CC(=O)N2CCC(C)CC2)c(=O)c2ccccc21	nt	-2	nt	nt	-7
COc1cccc(C(=O)Nc2ccc(C3CC3(Cl)Cl)cc2)c1 (stereo not given)	-3	2	21*	-5	10
SMILES	APOBEC3A inh	ADAM17 inh	NRP1-CendR mod	A3G deaminase	ADAM10 inh
O=c1[nH][nH]c2cc(=O)n(-c3cccc(C(F)(F)F)c3)nc12	3	4	26*	-1	2
COC(=O)C1=C(C)N(Cc2ccccc2C(F)(F)F)C(=NCc2ccccc2C(F)(F)F)NC1c1cccc(C(F)(F)F)c1 (stereo not given)	nt	1	nt	nt	-8
O=C(c1ccc(-c2cccc(Cl)c2)o1)N1CCN(c2ccc([N+](=O)[O-])cc2)CC1	3	1	29*	1	1
Cc1ccc(OCCC(=O)OCC(=O)NCCc2ccccc2)cc1	-3	-1	27*	-11	-5
N#Cc1c2ccc(OCC(=O)NCc3ccco3)cc2n2ccccc12	8	-82	-10	-3	-194
CCOC(=O)C1=CCN(S(=O)(=O)c2ccc(Cl)cc2)C1c1cccc(Br)c1 (stereo not given)	nt	5	nt	nt	0
O=C(O)c1cccc(N/N=C(\N=Nc2ccccc2)c2ccccc2)c1	-2	0	12	-4	-4
Cc1ccc(-c2oc3ccccc3c(=O)c2OCC(=O)O)cc1	-2	-14	19*	-5	-46
CCCN(CC(=O)Nc1ccccc1C)C(=O)C1CCCN(C(=O)c2ccc(Cl)cc2)C1 (stereo not given)	-3	-2	19*	-2	-7
COc1ccc(-n2c(=S)[nH]c3sc(-c4ccccc4)cc3c2=O)c(OC)c1	4	-1	13	6	-5
CC(=O)Nc1cc(F)c2c(c1F)Cc1cc(F)ccc1-2	nt	-1	24*	nt	-6
Cc1ccc(-c2n[nH]c3c2C(c2cccc(O)c2)N(c2ccc(C(=O)O)cc2)C3=O)cc1 (stereo not given)	-9	-7	-29	-3	-7
Cc1cc(C)cc(NC(=O)NCc2c(-c3ccccc3)noc2C)c1	0	2	1	0	8
CN1CCN(c2ccc(S(=O)(=O)N3CCCCC3)cc2NC(=O)/C=C/c2ccc(OC(F)F)cc2)CC1	29	3	1	-1	6
CCCCc1nnn2c1C1c3cc(Br)ccc3CCN1C(=O)C2 (stereo not given)	nt	0	nt	nt	-1
Cc1nc2n(n1)C(O)c1cc([N+](=O)[O-])ccc1S2 (stereo not given)	45*	nt	nt	-10	nt
Cc1cccc(-n2ncc3c2CCCC3NC(=O)CCN2CCCCO2)c1C (stereo not given)	-1	-4	23*	-5	-11
CC(=O)C(C(c1ccccc1)N1CCCc2ccccc21)N1CCOCC1 (stereo not given)	nt	-7	24*	nt	-29
O=C(Nc1ccccc1Br)C1CC(=O)N(c2ccc3c4c(cccc24)CC3)C1 (stereo not given)	-2	-5	38*	-10	-5
CCN(CC)S(=O)(=O)c1ccc(NC(=O)Nc2cccc(C(F)(F)F)c2)cc1	-1	14*	0	-5	39*
CCC(=O)Nc1nc(C)c(Oc2ccccc2)c(=O)[nH]1	4	-3	24*	-4	1
COc1ccc(-n2c(COc3ccc(C)cc3)nnc2SCC(=O)c2ccc(-c3ccccc3)cc2)cc1	nt	2	nt	nt	5
ClN=C1C=CC=CC1=NCl	nt	nt	19	nt	nt
C[C@@H](NC(=O)c1nc[nH]c1C(=O)N1CCN(c2ccccc2)CC1)c1ccccc1	0	2	22*	-9	9
CC(C)(C)c1cc[n+](-c2[nH]c(=O)sc2/C=N/NC([S-])=Nc2ccccc2)cc1	-8	-1	54*	-8	-15
